# Sampled rows, rich in hits. Any-hit rate of the full collection: about 3.1%.
# IL2 activator = activates IL-2 in a cell-based reporter assay | IL-2 activation reporter assay, cell-based qHTS; stimulated with anti-CD3/CD4/CD28 beads; in transgenic mouse T cells | activation, % (series mostly up to about 46 µM) | hit rate 0.065% among 360,000 | AID 652025; in the data active = activation above about 50%; inconclusive = mostly about 30% to 49%
#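 First, unstimulated transgenic mouse T cells were exposed to compound for 60 min. Next, anti-CD3/anti-CD4-coated beads with anti-CD28 were added. Finally, after 18 h at 37 degrees C, EGFP and DsRed were imaged.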
# ELG1 DNA repair = ELG1-dependent DNA repair inhibition | HEK293T ELG1-luciferase reporter, luminescence, 16 h; DNA damage induced by 5-fluorouridine | Potency, µM (highest dose often 46.1 µM), most hits filed as inhibitors | hit rate 2.3% among 330,000 | AID 504467; note: nearly all actives have a fitted effect of over 55% in size
#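 5-Fluorouridine DNA damage + compound/DMSO, 2,000 cells/well, 16 h, 37 °C/5% CO2. ONE-Glo, 30 min RT, luminescence. Readout = decrease in reporter signal.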
# BRCA1 expr act = activators of BRCA1 expression | MCF7-BRCA1-FFLuc reporter, luminescence, 48 h; response scale: scaled: vehicle 0%, 10 µM genistein 100% | Potency, µM (series often up to 46.1 µM), actives largely listed as activators | hit rate 1.1% among 380,000 | AID 624202; note: nearly all actives have a fitted effect of over 80% in size
#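 Cells: MCF7-BRCA1-FFLuc, 2000/well. Exposure: 48 h, 37 °C, 5% CO2. Read: luminescence, 15 min post-substrate. Controls: genistein 10 microM (maximal activation), DMSO (neutral).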
# Nrf2 activator = Nrf2 pathway activation; AREc32 ARE-luciferase reporter (MCF7-derived line), luminescence, 24 h; Potency, µM (titrated, usually from 46.1 µM), usual class: activators; hit rate 0.31% among 410,000; AID 624171; note: nearly all actives have a fitted effect of over 65% in size
#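 Luminescent ARE reporter assay in AREc32_Fluc cells: overnight plating at 37 deg C, 24 hr compound incubation, Steady-Glo added, 30 min RT before reading.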
# Numbers stand for hits; 0 = inactive; ? = inconclusive; - = no result shown; [ ] = dose if it differs, or a comment. Unless noted, calls come from the whole dose curve; as a rule, active = well fitted curve in the direction sought with a large enough effect; inconclusive = small, poorly fitted or top-dose-only effect, or another doubt; inactive = no such curve, though single readings can be large; an effect the other way counts as inactive or inconclusive.
SMILES,IL2 activator,ELG1 DNA repair,BRCA1 expr act,Nrf2 activator
CC(C)COCc1ccc(O)c2ncccc12,0,21µM,0,0
CN1CCN(C(c2ccc(F)cc2)c2sc3nc(-c4ccco4)nn3c2O)CC1 (centres undefined),-,-,-,0
CCN(C[C@H]1N[C@@](CC)(C(=O)OC)[C@H]2C(=O)N(Cc3ccccc3)C(=O)[C@@H]12)C(=O)c1ccccc1,0,20.6µM,0,0
CN(C)C(=O)c1ccc(NC(=O)c2cc(-c3ccco3)nc3ccccc23)cc1,0,0,0,11µM
CC(C)(O)C#Cc1ccc(C(=O)NC2CCCCC2)s1,0,?,11µM,0
O=C(c1ccc(Cl)c([N+](=O)[O-])c1)N1CCN(c2ccccn2)CC1,0,0,0,0
Cc1c(-c2nc(-c3ccc4c(c3)[nH]c(=O)n4C)no2)cccc1[N+](=O)[O-],-,-,0,0
Cc1nn(Cc2ccc(C(=O)Nc3ccccc3C(F)(F)F)o2)c(C)c1Br,0,?,0[1.84 µM],0
Cc1cc(N2CCN(S(=O)(=O)c3ccc(Cl)cc3)CC2)c2ccccc2n1,0,23.1µM,0,0
Cc1nc(N2CCN(c3ccccn3)CC2)c2c(C)c(C(=O)Nc3ccc(F)cc3F)sc2n1,0,12µM,0,0
Cc1cc(N2CCC(C(=O)N3CCN(c4cccc(C)c4C)CC3)CC2)n2ncnc2n1,0,21µM,0,0
CCOc1ccc(C(=O)Nc2ccc3oc(-c4cccc5ccccc45)nc3c2)cc1,-,-,-,0
CCc1ccc(NC(=O)CCc2c(C)nn(-c3ccc(N4CCCCC4)nn3)c2C)cc1,0,?,?,0
Nc1ncnc(Nc2ccc(F)c(Cl)c2)n1,0,?,0,0
CCCCCc1ccc(OCCCC[n+]2ccc(C)cc2)c(CCCCC)c1,0,15µM,0,0
O=C(NC1CC1)c1cc2cc3ccccc3nc2s1,0,?,5µM,0
O=[N+]([O-])c1ccc(/C=N/Nc2nc(N3CCCCCC3)nc(N3CCCCCC3)n2)o1,0,23µM,0,0
N#Cc1c(Oc2ccc3ccccc3c2)sc(C(=O)c2ccccc2)c1N,0,12µM,0,0
CS(=O)(=O)N(Cc1ccccc1)c1ccc(C(=O)Nc2ccc(Cl)cc2)cc1,-,-,-,0
O=C1/C(=C/c2cccs2)N=C(c2cccs2)N1Nc1ccccc1,0,?,0,0
COc1ccc(N2CCN(C(CNC(=O)C(=O)NCc3ccc(F)cc3)c3cccnc3)CC2)cc1 (centres undefined),-,-,-,0
CCOc1cc(/C=N/Nc2nc(N3CCCC3)nc(N3CCCC3)n2)ccc1O,0,12µM,0,0
CCOC(=O)C1=C(C)N(c2ccc(C)c(C)c2)C(=O)/C1=C\c1ccco1,0,0,0,0
CCn1cc(C(=O)NCC(OC)OC)c(=O)c2cc(S(=O)(=O)N3CCCC3)ccc21,0,0,0,0
CNC(=O)/C(C#N)=C/c1c(N2CCN(c3cccc(Cl)c3)CC2)nc2c(C)cccn2c1=O,0,20.6µM,0,0
SMILES,IL2 activator,ELG1 DNA repair,BRCA1 expr act,Nrf2 activator
COc1ccc2c(c1)c1c(c(=O)n(-c3ccc(OC)c(OC)c3)c(=O)n1Cc1ccccc1F)n2C,-,-,0,0
CCCCSCCCNC(=O)CS(=O)Cc1nc(-c2cccc(C)c2)oc1C (centres undefined),0,16µM,0[1.84 µM],0
O=C(CSC1=NCCS1)N1CCc2ccccc21,0,?,3.2µM,0
Cc1cc(C(=O)CSc2nnc(N)s2)c(C)n1C1CC1,0,?,7.94µM,0
c1ccc(CSc2nc3ccccc3[nH]2)cc1,0,?,0,0
COc1ccccc1CC(=O)N1CCN(S(=O)(=O)c2cccs2)CC1,0,0,0,0
CCN(CC)S(=O)(=O)N1CCC(C(=O)NC2CCCc3ccccc32)CC1 (centres undefined),0,16.4µM,0,0
CCN(c1ccccc1)S(=O)(=O)c1cc(C(=O)Nc2ccc(F)c(F)c2)ccc1F,0,20.6µM,0,0
NS(=O)(=O)c1ccc(N=Nc2c(-c3ccccc3)[nH]n(-c3nc(-c4ccccc4)cs3)c2=O)cc1,0,5.17µM,0,0
O=c1ccccn1CCOc1ccccc1Cl,0,?,13µM,0
Cc1ccc(C(=O)Nc2ccccc2C(=O)OCc2cc(=O)n3nc(C4CC4)sc3n2)cc1,-,-,-,0
COc1ccc(NC(=O)c2sc(=O)n(Cc3ccccc3C#N)c2C)cc1OC,0,-,0,0
COc1ccc([N+](=O)[O-])cc1NC(=O)Nc1ccc(OC)c(OC)c1,0,15µM,0,0
Cc1ccc(NC(=O)c2ccc(CNS(=O)(=O)c3ccc4c(c3)C(C)(C)C(=O)N4C)cc2)cc1F,-,-,-,0
O=C(O)c1ccc(-n2ncc3c2/C(=C/c2cccc([N+](=O)[O-])c2)CC3)cc1,0,?,6.3µM,0
CCOc1ccc(NC(=O)CCc2c(C)nn(-c3ccc(N4CCCCC4)nn3)c2C)cc1,0,?,11µM,0
CC(C)(C)c1nnc(NC(=O)COc2ccc3c(c2)OCO3)s1,0,?,2.5µM,0
COC(=O)c1sc(NC(=O)c2cc(C)on2)nc1C,0,?,10µM,0
Cc1ccc(C)c2[nH]c(=O)c(C(c3nnnn3C(C)(C)C)N3CC=C(c4ccc(F)cc4)CC3)cc12 (centres undefined),0,7.3µM,0,?
O=C(OC(c1ccccc1)c1nccc2ccccc12)c1cccc([N+](=O)[O-])c1 (centres undefined),0,?,7.1µM,0
O=C(NC(c1ccccc1)c1ccsc1)C1CCN(CCOc2ccc(Cl)cc2Cl)CC1 (centres undefined),0,-,0,0
Cn1c(=O)c2c(nc(NCCCO)n2C/C=C/c2ccccc2)n(C)c1=O,0,12µM,0,0
COc1ccc(-c2nnc(SC(C)C(=O)Nc3ccc4c(c3)OCCO4)o2)cc1 (centres undefined),0,?,10µM,0
c1ccc(-n2cnc3ccccc32)cc1,0,?,?,0
Cn1c(=O)oc2cc(S(=O)(=O)NC(CC(=O)O)c3cccc(Br)c3)ccc21 (centres undefined),-,-,-,0
SMILES,IL2 activator,ELG1 DNA repair,BRCA1 expr act,Nrf2 activator
CCOC(=O)c1ccc(NC(=S)Nc2ccccc2)cc1,0,0,0,0
C(=C\c1ccccc1)/C=N/Nc1nc2ccccc2s1,0,?,7.9µM,0
COc1ccc(-c2cc(C(=O)Nc3ccc(OC)c(OC)c3)[nH]n2)c(C)c1,0,-,0,0
COc1ccc(CN(C)c2ccc(-c3nc(-c4ccc(OC)c(OC)c4)no3)cc2[N+](=O)[O-])cc1,-,-,0,0
Cc1ccc(C(=O)N2CCc3ccccc32)cc1,0,?,11µM,0
COc1ccc(CCOC(=O)c2ccc(NC(=O)CC#N)cc2)cc1,0,0,0,0
CCc1nc(SCc2ccc(Br)cc2)n[nH]1,0,?,10µM,0
CCOC(=O)C1CCN(C(=O)c2cc3c(C)cc(C)cc3[nH]2)CC1,0,0,0,0
O=C(Nc1cccc(NC(=O)c2ccccc2Cl)c1)c1ccc([N+](=O)[O-])o1,0,23µM,0,?
CC(C)Cc1nnc(NC(=O)CCC(=O)N2CCN(c3ccc([N+](=O)[O-])cc3)CC2)s1,0,9.2µM,0,0
Nc1c(-c2ccccc2)c(CSc2nc3ccccc3[nH]2)nn1-c1ccc(Cl)cc1,0,6.5µM,0,0
Cc1cnc(NC(=O)c2nn(C)cc2[N+](=O)[O-])s1,0,0,0,0
